CHX counter: counter-screen hit for Shiga toxin inhibitors, cycloheximide. cell reporter, cycloheximide protein synthesis inhibition counterscreen. max response, %. 12% of 300,000 active; in the data active = max response mostly above about 13%, no sharp cut-off; inactive = mostly below about 14%; also: read at 38.3 µM for the half of the compounds with a filed dose
Shiga toxin inh: Shiga toxin inhibition | Vero cells, Shiga toxin protein synthesis inhibition reporter | inhibition, % at 38.7 µM | 9.2% of 290,000 active; in the data active = inhibition mostly above about 28%, no sharp cut-off; inactive = mostly below about 43%
AMA1 RON2 block: disrupts binding of P. falciparum AMA1 to RON2; AID 720542; Potency, µM (top dose mostly 58.2 µM), actives largely listed as inhibitors; 0.2% of 360,000 active; AlphaScreen AMA1-biotinylated RON2 peptide binding; also: nearly all actives have a fitted effect of over 45% in size
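AMA1 (3D7) with his tag at 25 nM final met compounds first, then biotinylated RON2 peptide at 25 nM; detection used donor plus acceptor beads, 10 µg/mL apiece, read by AlphaScreen after 30 min at room temperature.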
Pf growth 48h: inhibits P. falciparum growth in the first generation, 48 h; P. falciparum luciferase growth in erythrocytes, 48 h; Potency, µM (doses to about 28.7 µM), usual class: inhibitors; 5.9% of 310,000 active; AID 504832
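Luminescence readout; reporter = integrated firefly luciferase in P. falciparum. RBC culture at 2% hematocrit, 0.1% parasitemia final, 37 C/5% CO2; decreased signal taken as growth inhibition.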
Pf growth 96h: P. falciparum growth inhibition at 96 hour, primary screen for plastid delayed-death inhibitors; 6.9% of 320,000 active; AID 504834; P. falciparum luciferase reporter growth, 96 h; Potency, µM (series often up to 28.7 µM), actives largely listed as inhibitors
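Delayed-death screen, second-generation endpoint: infected erythrocytes, 2% hematocrit, 0.05% parasitemia final; 96 hours at 37 C, 5% CO2; luciferase detection reagent; luminescence decrease equals reduced growth.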
SARS PLpro yeast: blocks SARS-CoV papain-like protease in a yeast assay; S. cerevisiae expressing SARS-CoV PLpro, growth rescue; Potency, µM (series often up to 32.9 µM), most hits filed as activators; 0.19% of 330,000 active; calls by dose curve; also: nearly all actives have a fitted effect of over 55% in size
Large screens that a line does not name were inactive. In the library only some 19% were active in any assay of this set; here they are far more common. Unless noted, calls follow the shape of the dose curve; as a rule, active = well fitted curve in the direction sought with a large enough effect; inconclusive = small, poorly fitted or top-dose-only effect, or another doubt; inactive = no such curve, though single readings can be large; an effect the other way counts as inactive or inconclusive.

CCc1ccc2occ(CC(=O)Nc3ccc(OC)c(Cl)c3)c2c1	Shiga toxin inh 37 (no result: AMA1 RON2 block, Pf growth 48h, Pf growth 96h, SARS PLpro yeast)
CCOc1ccc(S(=O)(=O)N2CCNC(=O)C2)cc1	none (no result: CHX counter, Shiga toxin inh)
O=C(COC(=O)CNC(=O)c1cccc([N+](=O)[O-])c1)Nc1ccccc1OC(F)F	none
CN1CCN(C(=O)CSc2nc3ccc(NC(=O)c4ccccc4F)cc3s2)CC1	CHX counter 14, Pf growth 48h inconclusive, Pf growth 96h inconclusive
Cc1ccc2[nH]c(=O)c(CN(Cc3cccnc3)Cc3nnnn3CCN3CCOCC3)cc2c1	none
CC(C)OCCCn1c(=O)c2ccccc2n2c(CCC(=O)NCc3ccccn3)nnc12	Pf growth 96h inconclusive
Cc1cc(C)n(C(=O)CNC(=O)COc2ccccc2)n1	none
Cc1nc(NC(=O)c2csc3ccccc23)sc1C	CHX counter 39, Shiga toxin inh 123 (no result: Pf growth 96h)
COc1ccc(-c2cc(C(F)(F)F)nc(SCC(=O)NCc3cccs3)n2)cc1	Pf growth 48h 12µM, Pf growth 96h inconclusive
COc1ccc(C(=O)/C=C/Nc2ccc(NC(C)=O)cc2)cc1OC	Pf growth 48h inconclusive
Fc1ccc(-n2nnc(-c3ccnc4ccccc34)n2)cc1	CHX counter 39.5, Shiga toxin inh 44.0
CCN(c1ccccc1)c1nc(Cl)nc2c1cnn2C	none (no result: CHX counter, Shiga toxin inh, Pf growth 48h, Pf growth 96h, SARS PLpro yeast)
C[C@H](NC(=O)C1CCN(C(=O)[C@H](Cc2ccccc2)NC(=O)OC(C)(C)C)CC1)C(=O)O	none
O=C(NN1C(=O)c2ccccc2C1=O)C1C2CCCCC21 (centres undefined)	CHX counter 11
CC(=O)Nc1ccc(S(=O)(=O)NCCC(=O)OCc2ccccc2F)cc1	Pf growth 48h inconclusive (no result: CHX counter, Shiga toxin inh)
Cc1c(NS(=O)(=O)c2cc(C(=O)NCc3cccnc3)cc(Cl)c2Cl)c(=O)n(-c2ccccc2)n1C	Pf growth 48h 12µM, Pf growth 96h inconclusive (no result: CHX counter, Shiga toxin inh)
CCN1CCN(CC(=O)Nc2cc(S(=O)(=O)N3CCCCC3)ccc2Cl)CC1	none (no result: CHX counter, Shiga toxin inh, Pf growth 48h, Pf growth 96h)
O=C(NC1CCN(C(=O)N2c3ccccc3Sc3ccccc32)CC1)c1ccccc1F	Pf growth 48h 2.9µM, Pf growth 96h inconclusive
O=C(NCCCCCCOC1=NS(=O)(=O)c2ccccc21)C(=O)Nc1ccccc1	none
COc1ccc(/C=N/N(CCC(=O)NC(C)(C)C)C2=NS(=O)(=O)c3ccccc32)cc1	Pf growth 48h 6.57µM
O=S(=O)(NC[C@@H]1CCC[C@H](CNS(=O)(=O)c2c(F)cccc2F)C1)c1ccc2c(c1)OCCO2	Pf growth 48h 8.3µM, Pf growth 96h inconclusive (no result: CHX counter, Shiga toxin inh, AMA1 RON2 block)
Cc1cccc(C(=O)N(Cc2ccc(C)o2)C2CCS(=O)(=O)C2)c1 (centres undefined)	Pf growth 96h inconclusive
Cc1cc(C)c(C(=O)CSc2nnc(-c3cccnc3)n2C)c(C)c1	Pf growth 48h 12µM (no result: Pf growth 96h)
CC(NC(=O)c1cccc2c1Oc1ccccc1S2)C(=O)O (centres undefined)	none (no result: CHX counter, Shiga toxin inh, Pf growth 48h, Pf growth 96h, SARS PLpro yeast)
CC(C)C(=O)NNC(=O)c1cc2sccc2s1	none
O=C(O)C1CCCCC1C(=O)Nc1ccc(F)c(F)c1 (centres undefined)	none
N#Cc1nc(COc2ccccc2)oc1N1CCN(Cc2ccccc2)CC1	none
Nc1nnnn1/N=C/c1ccccn1	Pf growth 96h 6.6µM
O=C(COc1ccc([N+](=O)[O-])cc1)NCc1ccncc1	Pf growth 96h inconclusive
CC(C)(C)NS(=O)(=O)c1cc(C(=O)Nc2sccc2C#N)ccc1Cl	none
CCc1sc(C(=O)Nc2ccc(F)cc2C)cc1C	CHX counter 15.3, Shiga toxin inh 74.1
CCS(=O)(=O)c1nc(S(=O)(=O)c2ccc(C)cc2)c(N2CCC3(CC2)OCCO3)s1	none
COc1ccc(CCNC(=O)NC2CCCCC2)cc1OC	none
Cc1ccc(-n2cc(CN(C)Cc3nccn3C)c(-c3ccc(F)cc3)n2)cc1	Pf growth 48h 8.28µM
Cc1ccc(Cn2cc(CCC(=O)O)c3ccccc32)cc1	Pf growth 96h 4.7µM (no result: Pf growth 48h)
N/C(=N\OC(=O)COc1ccc(Cl)cc1Cl)c1ccccn1	CHX counter 35, Shiga toxin inh 48
Oc1cc(Cc2ccccc2)cnc1CN1CCCCC1	Pf growth 48h 0.93µM
O=C(NC1CCCCC1)N(Cc1nc2ccccc2c(=O)[nH]1)C1CCCCC1	CHX counter 25, Shiga toxin inh 65, Pf growth 48h inconclusive
Cc1ccc(-c2nnc(SCC(N)=O)n2C)cc1	Pf growth 96h inconclusive
CSc1nnc(-c2sc3cc(Cl)ccc3c2Cl)n1C	none (no result: Pf growth 96h)
